TAG inh: inhibitors of triacylglycerol accumulation; H9c2 cells, Nile Red lipid (TAG) fluorescence; cells loaded with 200 µM oleic acid; inhibition, % at 12.5 µM; 230,000 tested, 0.66% active;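 active = pattern-corrected inhibition of lipid staining of at least 50% with the nuclear-stain viability signal not falling by more than 50%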;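 also: 0% = DMSO wells and 100% = triacsin C control wells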
GC-B act: GC-B (human) receptor activation; AID 1920062; 370,000 tested, 0.11% active; HEK293-GC-B cells, CNP EC30, cGMP TR-FRET; 0% at EC30 CNP, 100% saturating CNP; activation, % at 10 µM; P20594;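 active = activation at 10 µM reaching about 35% in either raw or pattern-adjusted values, limit read from the data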
GC-A act: GC-A (human) enzyme activation. P16066. HEK293 GC-A cells, cGMP TR-FRET, EC30 ANP; 0% at EC30 ANP, 100% saturating ANP. activation, % at 10 µM. 370,000 tested, 0.14% active. AID 1671463; in the data active = activation above about 40%
HSV augment: increases HSV replication in cells; AID 1956; maximum fold increase; HSV replication augmentation in cells, fold increase; 220,000 tested, 0.005% active; in the data active = maximum fold increase above about 1.5; tested in PC3 cells
A1 inh: inhibitors of the anti-apoptotic protein A1, read as caspase activation. MEF A1-2A-BIM cells, Caspase-Glo 3/7 luminescence, 3 h; percent of clofoctol response, vehicle zero. caspase activation, % (concentration not given with the values). 330,000 tested, 0.066% active. AID 2462;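 active = over half of replicate activation scores above 10%, or exactly half above 10 with the replicate mean above 10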
Efflux pump mplx: antifungal efflux pump inhibition, Nile Red retention; inhibition, % at 10 µM; S. cerevisiae Candida pump triplex; 330,000 tested, 0.44% active; AID 485275;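 active = plate passing quality check with inhibition over a set limit, or well fluorescence over plate mean plus 4 SD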;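 also: Nile Red retained in pooled yeast measured as flow cytometry median fluorescence; 0% = buffer negative control and 100% = Enniatin B positive control; higher means more Nile Red kept so more efflux inhibition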
Cmpd fluor yeast: counter-screen for efflux pump inhibitors: compound fluorescence. S. cerevisiae AD/pABC3, flow cytometry. 1,700 tested, 4% active. shares compounds with Efflux pump mplx. fluorescence ratio to DMSO, % at 10 µM;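 active = fluorescence ratio to DMSO above its plate's cutoff, the plate mean ratio plus 5 SD, cut at about 210% in these data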;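 also: unstained yeast with no Nile Red so the signal is compound autofluorescence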
Mdr1 pump inh: inhibitors of Candida albicans Mdr1 efflux pump; shares compounds with Efflux pump mplx; S. cerevisiae AD/CaMDR1, Nile Red efflux, flow cytometry; inhibition, % at 10 µM; 1,700 tested, 1% active; in the data active = inhibition above about 26%;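 also: 0% = DMSO vehicle and 100% = reference inhibitor; higher means more Nile Red retained so more efflux inhibition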
Cdr2 pump inh: blocks the Candida albicans Cdr2 efflux pump in yeast; shares compounds with Efflux pump mplx; S. cerevisiae AD/CaCDR2, Nile Red retention, flow cytometry; Nile Red retention ratio vs DMSO, % at 10 µM; 1,700 tested, 4% active; AID 588520; in the data active = Nile Red retention ratio vs DMSO above about 190%;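 also: higher ratio means more blocking of Cdr2 efflux of the dye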
CaCdr1 efflux inh: inhibitors of Candida albicans Cdr1 efflux pump. shares compounds with Efflux pump mplx. S. cerevisiae AD/CaCDR1, Nile Red efflux, flow cytometry. inhibition, % at 10 µM. 1,700 tested, 1% active;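 active = inhibition above the screen-wide mean plus twice its standard deviation, cut at about 32% in these data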
The depositor's hits bear a star; i = inactive; . = no result shown; + = active, no number. In the library only some 1% were active in any assay of this set; here they are far more common.

SMILES | TAG inh | GC-B act | GC-A act | HSV augment | A1 inh | Efflux pump mplx | Cmpd fluor yeast | Mdr1 pump inh | Cdr2 pump inh | CaCdr1 efflux inh
Cc1ccc(-n2nc3c(=O)n(CCCC(=O)NCc4ccc(C)o4)nc(C)c3c2C)cc1 | . | -5 | -3 | . | 3 | 0 | 103 | 0 | 98 | 0
Cc1ccccc1CN1CCCCC(NC(=O)c2ccccc2C(F)(F)F)C1=O (centres undefined) | . | 6 | 4 | . | . | . | . | . | . | .
CCC(O)(c1ccc(NC(=O)OC(C)(C)C)cc1)c1cc(OC)cc(OC)c1 (centres undefined) | . | -4 | -2 | . | . | . | . | . | . | .
Cc1ccnc(SC2CC(=O)N(c3ccc(Br)cc3)C2=O)n1 (centres undefined) | . | -1 | -1 | . | -2 | 1.1* | 83 | 0 | 83 | 0
COc1ccc(OC)c(Nc2nc3nonc3nc2N2CCCCC2)c1 | . | -6 | -3 | . | 0 | 6.7* | 91 | 0 | 112 | 0
CC(=O)Nc1ccc(S(=O)(=O)N2CCN(c3nc4ccccc4n3CC(C)C)CC2)cc1 | -4 | -8 | 1 | . | 0 | 1.0* | 100 | 0 | 114 | 0
Cc1ccc2nc(/C(C#N)=C\c3ccc([N+](=O)[O-])o3)[nH]c2c1 | . | 13 | 16 | . | 0 | 18* | + | 8 | + | 0
CC(=O)Nc1cccc(NC(=O)c2cc(-c3cccnc3)nc3ccc(Cl)cc23)c1 | 5 | 4 | 17 | i | 0 | 1.4* | 91 | 0 | 112 | 0
CCOC(=O)[C@]12CCCC=C1N(Cc1ccc(OC)cc1)C(=O)[C@@H]2CC(=O)NCCc1ccccc1OC | . | 0 | -5 | . | . | . | . | . | . | .
Cc1cccc(NC(=O)c2nc[nH]c2C(=O)N[C@H](C)c2ccccc2)c1 | -44 | -4 | -1 | . | -1 | 0.9* | 106 | 0 | 104 | 0
CCOc1ccc(-c2c(C(=O)N/N=C(\C)c3ccco3)nnn2-c2nonc2N)cc1 | . | 2 | 2 | . | -1 | 0 | . | . | . | .
COc1ccc(N2CCN(CCCNC(=O)Cn3c(=O)c4cccn4c4c(C)ccnc43)CC2)cc1 | . | -13 | -5 | . | . | . | . | . | . | .
O=C(Cc1c2ccccc2nc2ccccc12)c1ccccc1 | . | -5 | 1 | i | 0 | 15* | 92 | 0 | 106 | 0
COC(=O)c1sc(-c2ccc(Cl)cc2)cc1NC(=O)COCC(=O)O | 8 | -8 | 17 | i | 0 | 0 | . | . | . | .
O=C(NCc1ccc(Cl)cc1)N1CCc2ccccc2C1 | . | 1 | 0 | . | 0 | 1.3* | 106 | 0 | 108 | 0
COC(=O)[C@]12C[C@H](CC(=O)N3CCC(c4ccccc4)CC3)C(=O)N(Cc3ccccc3)C1=C[C@H](COCc1ccccc1)O[C@@H]2C | . | -1 | -1 | . | . | . | . | . | . | .
CSc1nnc2c(n1)C[C@H](c1ccccc1)[C@@H](C)[C@@H](C(=O)N1CCCC1)C2 | . | 6 | 0 | . | . | . | . | . | . | .
CCSc1cc(N2CCCC2)nc(-c2ccc(F)cc2)n1 | . | -4 | -7 | i | -1 | 0 | 91 | 0 | 87 | 0
C=CCN1C(=O)c2ccc(C(=O)OCC(=O)N(C)C3CCCCC3)cc2C1=O | -8 | 0 | 1 | i | 0 | 0 | . | . | . | .
COc1cccc(CCNS(=O)(=O)c2c(C)n[nH]c2C)c1 | . | 6 | 2 | . | . | . | . | . | . | .
CN1C(=O)c2cc(NC(=O)C3CC3)ccc2OC[C@H]2O[C@@H](CC(=O)NC3CCC3)CC[C@@H]21 | . | 3 | 1 | . | . | . | . | . | . | .
Cc1ccc(CCNC(=O)CCNS(=O)(=O)c2ccc3c(c2)c(=O)n(C)c(=O)n3C)cc1 | . | 6 | 1 | i | 0 | 9.0* | 100 | 0 | 89 | 0
